We go through 19 compounds from PubChem BioAssay.

The nature of test [1]: antimalarial activity against Dd2 strain (AID 2302;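 active means growth inhibition above 50% at the single 2 µM test dose, taken to imply half-maximal potency below 2 µM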;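 further: 0% = DMSO untreated growth and 100% = chloroquine plus artemisinin killed control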). To be noted: P. falciparum Dd2 in RBCs, LDH growth readout, 72 h; at 2 µM; stronger effect = higher value.
Test [2] in a line: human hepatoma cell viability loss – ATP luminescence, cytotoxicity control for P. falciparum antimalarial project, primary screen (AID 2303;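 active means inhibition above 50%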;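 further: 0% = DMSO wells and 100% = digitonin-killed cells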). Particulars: HepG2 viability, 24-48 h, at 10 µM, stronger effect = higher value.
In test [3] the target is L-lactate dehydrogenase (Plasmodium falciparum (isolate CDC / Honduras)) (UniProt Q27743). In words: PfLDH activity inhibition – cell lysate, 3D7 strain, counter-screen for P. falciparum growth inhibition project (AID 2304).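 Further: 0% = vehicle and 100% = reference inhibitor.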 Particulars: P. falciparum 3D7 crude extract, LDH APAD/NBT absorbance; at 2 µM; stronger effect = higher value. In general terms: The purpose of a counterscreen is to sort out artefacts and off-target activity.
Chain of L-lactate dehydrogenase (Plasmodium falciparum (isolate CDC / Honduras)) (Q27743 whole entry, looked up): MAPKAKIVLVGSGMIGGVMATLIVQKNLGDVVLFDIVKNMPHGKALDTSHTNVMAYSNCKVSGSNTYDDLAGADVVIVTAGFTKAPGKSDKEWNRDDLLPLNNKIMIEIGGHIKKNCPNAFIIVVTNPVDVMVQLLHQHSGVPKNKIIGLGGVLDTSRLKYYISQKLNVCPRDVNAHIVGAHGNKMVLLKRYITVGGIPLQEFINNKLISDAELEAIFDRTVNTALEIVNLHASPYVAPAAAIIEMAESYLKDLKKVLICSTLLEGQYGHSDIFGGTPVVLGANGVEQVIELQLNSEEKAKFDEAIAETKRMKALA

A short description of test [4]: inhibition of 3D7 malaria parasite growth – strain 3D7 (AID 2306).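 Further: 0% = DMSO wells and 100% = chloroquine plus artemisinin control wells.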 Particulars: P. falciparum 3D7 erythrocytic growth, LDH absorbance, 72 h; at 2 µM; stronger effect = higher value.
For test [5], the target named is Calcium-dependent protein kinase 1 (Plasmodium falciparum (isolate 3D7)) (UniProt P62344). In words: PfCDPK1 kinase inhibitors, biochemical, TCAMS library (AID 1159585; cut-off not given, nearly all actives have IC50 up to about 0.98 µM;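 further: inhibitors leave more ATP so luminescence rises with inhibition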). Particulars: recombinant PfCDPK1, Kinase-Glo ATP depletion luminescence.
Chain of Calcium-dependent protein kinase 1 (Plasmodium falciparum (isolate 3D7)) (P62344 whole entry, looked up): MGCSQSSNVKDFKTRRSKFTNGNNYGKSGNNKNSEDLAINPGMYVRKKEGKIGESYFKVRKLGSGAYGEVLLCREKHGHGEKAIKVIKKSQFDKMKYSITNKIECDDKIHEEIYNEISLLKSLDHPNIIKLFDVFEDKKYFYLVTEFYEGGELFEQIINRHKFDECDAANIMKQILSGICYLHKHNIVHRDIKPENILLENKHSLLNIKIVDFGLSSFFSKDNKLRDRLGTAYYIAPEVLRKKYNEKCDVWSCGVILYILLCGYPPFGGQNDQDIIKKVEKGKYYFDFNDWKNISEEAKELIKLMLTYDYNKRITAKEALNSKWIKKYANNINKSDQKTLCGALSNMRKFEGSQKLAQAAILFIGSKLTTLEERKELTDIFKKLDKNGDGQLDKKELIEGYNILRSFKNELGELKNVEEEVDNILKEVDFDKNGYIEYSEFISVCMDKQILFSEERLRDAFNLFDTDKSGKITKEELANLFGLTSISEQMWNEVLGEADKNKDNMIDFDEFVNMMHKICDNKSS
Test [6] has as its target Plasmodium falciparum protein kinase 6 (PK6, PF3D7_1337100) (UniProt Q8IDW1). In words: PfPK6 kinase inhibitors, biochemical, TCAMS library (AID 1159586). Particulars: recombinant PfPK6, Kinase-Glo ATP depletion luminescence. (Kinase-Glo measures the ATP left after a reaction by luminescence.)
Test [7] addresses Protein kinase 7 (PK7), Plasmodium falciparum 3D7 (PF3D7_0213400) (UniProt Q7YTF7). In words: inhibition of Plasmodium PK7 catalytic activity – biochemical, TCAMS antimalarial set, Kinase-Glo luminescence (AID 1159587). Particulars: recombinant PfPK7, Kinase-Glo ATP depletion luminescence.
The target in test [8] is Calcium-dependent protein kinase 4 (Plasmodium falciparum (isolate 3D7)) (UniProt Q8IBS5). In words: PfCDPK4 kinase inhibitors, biochemical, TCAMS library (AID 1159588; cut-off not given, nearly all actives have IC50 up to about 0.91 µM). Particulars: recombinant PfCDPK4, Kinase-Glo ATP depletion luminescence.
Chain of Calcium-dependent protein kinase 4 (Plasmodium falciparum (isolate 3D7)) (Q8IBS5 whole entry, looked up): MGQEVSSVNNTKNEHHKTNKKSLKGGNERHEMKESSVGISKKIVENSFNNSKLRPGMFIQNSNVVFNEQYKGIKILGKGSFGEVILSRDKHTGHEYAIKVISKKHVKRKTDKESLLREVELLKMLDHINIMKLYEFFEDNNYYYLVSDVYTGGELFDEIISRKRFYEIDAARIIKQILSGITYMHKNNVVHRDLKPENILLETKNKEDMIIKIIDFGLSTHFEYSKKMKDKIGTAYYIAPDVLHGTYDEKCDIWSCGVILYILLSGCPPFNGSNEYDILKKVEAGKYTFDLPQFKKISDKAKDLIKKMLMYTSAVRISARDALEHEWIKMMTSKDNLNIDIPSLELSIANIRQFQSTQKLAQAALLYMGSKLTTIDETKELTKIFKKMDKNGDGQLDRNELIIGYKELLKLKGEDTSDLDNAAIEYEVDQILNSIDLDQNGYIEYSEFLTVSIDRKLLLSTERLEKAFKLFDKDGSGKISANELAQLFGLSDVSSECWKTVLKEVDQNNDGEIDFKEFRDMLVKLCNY

A number with no mark means an inactive call. For some assays here: Potency and affinity values are given separately. The source made the active and inactive calls. Unless noted, how the calls were made is not given here.

Usually inhibition stands for the drop in the measured response relative to a control, in per cent.

Chain of Protein kinase 7 (PK7), Plasmodium falciparum 3D7 (PF3D7_0213400) (Q7YTF7 1-343): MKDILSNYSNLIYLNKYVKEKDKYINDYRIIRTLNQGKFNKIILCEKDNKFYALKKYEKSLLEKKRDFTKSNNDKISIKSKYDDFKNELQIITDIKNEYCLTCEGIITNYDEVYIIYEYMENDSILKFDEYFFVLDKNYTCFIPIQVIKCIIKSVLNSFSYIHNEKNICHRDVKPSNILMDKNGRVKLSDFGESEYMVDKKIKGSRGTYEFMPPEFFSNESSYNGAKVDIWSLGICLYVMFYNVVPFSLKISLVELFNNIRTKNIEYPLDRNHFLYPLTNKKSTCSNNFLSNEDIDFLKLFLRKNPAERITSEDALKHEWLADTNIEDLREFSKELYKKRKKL
Chain of Plasmodium falciparum protein kinase 6 (PK6, PF3D7_1337100) (Q8IDW1 1-305): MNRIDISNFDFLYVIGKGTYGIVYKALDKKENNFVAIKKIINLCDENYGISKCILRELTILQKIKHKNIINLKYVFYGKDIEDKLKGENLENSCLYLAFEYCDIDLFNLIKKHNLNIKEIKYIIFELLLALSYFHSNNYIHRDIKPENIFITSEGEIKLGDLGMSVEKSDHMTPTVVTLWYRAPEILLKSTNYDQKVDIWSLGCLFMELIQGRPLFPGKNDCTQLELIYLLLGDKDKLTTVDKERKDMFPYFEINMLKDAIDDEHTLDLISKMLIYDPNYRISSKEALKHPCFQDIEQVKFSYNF

As to `CN(C)Cc1ccc(-c2ccc3ccnc(N)c3c2)cc1`, the growth inhibition in test [1] and in test [4] was 100% (active) in each case. Moreover, the inhibition in test [2] is 20%; in test [3], -1%. In addition, the result in test [5], in test [6], in test [7] and in test [8] was inactive.
Consider `O=C(/C=C/c1ccc(Cl)c(Cl)c1)NC1CCC(CN2CCC(Cc3c[nH]c4ccccc34)CC2)CC1` (configuration not stated), for which the growth inhibition was 9% in test [1] and 101% (active) in test [4]. Also, the inhibition in test [2] is 25%; in test [3], -7%. Besides, the outcome in test [5], in test [6], in test [7] and in test [8] was inactive.
As for `COc1ccc2c(NN=Cc3c(OC)ccc4ccccc34)cc(C)nc2c1`, the growth inhibition in test [1] is 85% (active); in test [4], 102% (active). The inhibition in test [2] was 7%; in test [3], 2%. In addition, the outcome in test [5], in test [6], in test [7] and in test [8] was inactive.
As for `CCC(C)NC(=O)Cn1c2ncccc2c(=O)n1-c1ccc(C)cc1` (configuration not stated), the growth inhibition was 63% (active) in test [1] and 95% (active) in test [4]. For the same compound, the inhibition in test [2] and in test [3] was 4% in each case. The outcome in test [5], in test [6], in test [7] and in test [8] was inactive.
Regarding `COc1cccc([C@@H](CC(=O)Nc2cc(C(F)(F)F)ccc2OC)Nc2ccc(C#N)c3ccccc23)c1`, the values for the growth inhibition in test [1] and in test [4] were 53% (active) and 96% (active), respectively. Besides, the inhibition is 19% in test [2] and -3% in test [3]. Moreover, the outcome in test [5], in test [6], in test [7] and in test [8] was inactive.
Turning to `CN1CCCC(CN2CCN(Cc3cccc(-c4cccc(-c5nc6ccccc6[nH]5)c4)c3)CC2)C1` (configuration not stated), the growth inhibition in test [1] is 99% (active); in test [4], 100% (active). Besides, the inhibition was 45% in test [2] and -8% in test [3]. For the same compound, the result in test [5], in test [6], in test [7] and in test [8] was inactive.
Take `CC(CN(C)C)C(=O)Nc1ccc(-c2ccc(-c3nc4ccc(C(F)(F)F)cc4[nH]3)cc2)cc1` (configuration not stated): the growth inhibition in test [1] is 93% (active); in test [4], 101% (active). Besides, the inhibition in test [2] is 14%; in test [3], 2%. The result in test [5], in test [6], in test [7] and in test [8] was inactive.
Regarding `CC(C)Nc1cc(C(=O)N[C@@H](Cc2ccccc2)[C@H](O)CNC2CCOCC2)c(F)c(N2CCCCS2(=O)=O)c1`, the growth inhibition in test [1] and in test [4] was 98% (active) throughout. Further, the inhibition in test [2] was 2%; in test [3], -2%. For the same compound, the outcome in test [5], in test [6], in test [7] and in test [8] was inactive.
Turning to `O=C(Cc1cccc(Cl)c1)Nc1cccc(-c2c[nH]c3nc(Nc4cccc(OCc5ccccc5)c4)ncc23)c1`, the growth inhibition in test [1] is 56% (active); in test [4], 100% (active). The inhibition in test [2] and in test [3] was -1% each time. Further, the outcome in test [5], in test [6], in test [7] and in test [8] was inactive.
Regarding `O=C(Nc1cccc(CN2CCCN(Cc3cccc(O)c3)CC2)c1)c1cc2ccccc2s1`, the growth inhibition in test [1] is 75% (active); in test [4], 101% (active). In addition, the results for the inhibition in test [2] and in test [3] were 15% and -4%, respectively. For the same compound, the outcome in test [5], in test [6], in test [7] and in test [8] was inactive.
For `Cc1cccc2[nH]c(-c3ccc(-c4ccc(NC(=O)NCc5ccc(F)cc5)cc4)cc3)nc12`, the growth inhibition was 99% (active) in test [1] and 100% (active) in test [4]. Besides, the values for the inhibition in test [2] and in test [3] were 70% (active) and -3%, respectively. The result in test [5], in test [6], in test [7] and in test [8] was inactive.
Turning to `N#Cc1cccc(C(=O)Nc2ccc(-c3cccc(CN4CCC(O)CC4)c3)cc2)c1`, the growth inhibition in test [1] was 68% (active); in test [4] it was 100% (active). Moreover, the inhibition in test [2] is 33%; in test [3] it was 7%. The outcome in test [5], in test [6], in test [7] and in test [8] was inactive.
Regarding `COc1ccc(C2CCN(CCN3CCC(NC(=O)c4ccc(-c5cccc(C(F)(F)F)c5C(F)(F)F)cc4)CC3)CC2)c(OC)c1`, the growth inhibition in test [1] is 61% (active); in test [4], 102% (active). Further, the inhibition is 35% in test [2] and -4% in test [3]. Moreover, the outcome in test [5], in test [6], in test [7] and in test [8] was inactive.
For the compound `Oc1ccccc1CNCc1ccc(-c2cnc(N3CCCC(c4ccccc4)C3)nc2)cc1` (configuration not stated), the values for the growth inhibition in test [1] and in test [4] were 84% (active) and 99% (active), respectively. For the same compound, the inhibition was 6% in test [2] and -4% in test [3]. Further, the result in test [5], in test [6], in test [7] and in test [8] was inactive.
With `Oc1ccc(CCNCCCCCCNCCc2ccc(Cl)c(Cl)c2)cc1O`, the results for the growth inhibition in test [1] and in test [4] were 2% and 101% (active), respectively. Moreover, the results for the inhibition in test [2] and in test [3] were 21% and -1%, respectively. For the same compound, the outcome in test [5], in test [6], in test [7] and in test [8] was inactive.
As to `Cc1cc(C(=O)OCC(=O)Nc2c(C)n(C)n(-c3ccccc3)c2=O)c(C)n1-c1ccc(F)cc1`, the results for the growth inhibition in test [1] and in test [4] were 99% (active) and 100% (active), respectively. In addition, the inhibition in test [2] is -4%; in test [3], -1%. The result in test [5], in test [6], in test [7] and in test [8] was inactive.
On to `C[C@H](NC(=O)c1c(CN2CCC(NC(=O)CC(C)(C)C)CC2)c(-c2cccs2)nc2ccccc12)C1CCCCC1`, for which the growth inhibition is 70% (active) in test [1] and 91% (active) in test [4]. Moreover, the inhibition in test [2] and in test [3] was -3% each time. Further, the result in test [5], in test [6], in test [7] and in test [8] was inactive.
As for `CCOc1ccc(-c2nonc2NC(=O)c2ccccc2Cl)cc1OCC`, the growth inhibition in test [1] was 100% (active); in test [4] it was 101% (active). Moreover, the inhibition is 3% in test [2] and 4% in test [3]. The result in test [5], in test [6], in test [7] and in test [8] was inactive.
Take `CCC(CC)CN1C(=O)C(C)(c2ccccc2)N=C1N` (configuration not stated): the growth inhibition in test [1] was 11%; in test [4], 84% (active). The results for the inhibition in test [2] and in test [3] were 1% and -2%, respectively. The outcome in test [5], in test [6], in test [7] and in test [8] was inactive.
